In the library only some 3.6% were active in any assay of this set; here they are far more common.
IkB sig inh – inhibitors of IkB signaling in ABC-DLBCL cells | ABC-DLBCL IkBa-CBG/CBR dual luciferase ratio, 4 h; response scale: scaled: untreated 0%, proteasome inhibitor 100% | Potency, µM (doses to about 57.1 µM), for inactives: at the highest dose IkBa stabilization activation | 110,000 compounds, 0.04% hits | AID 445; active = well fitted curve in the direction sought with a large enough effect in the signal ratio, not every such curve was filed as active; inconclusive = small, poorly fitted or top-dose-only effect, or a change in a side signal; the % refers to the signal ratio;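 note: the direction sought is a rising ratio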
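Luminescence ratio of IκBα-fused green versus native red beetle luciferase in OCI-Ly3 cells, 4 h post-doxycycline with compound; red signal alone, scaled from basal (0%) to zero light (-100%), flagged nonspecific or cytotoxic effects.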
Hsp90 Hop PPI – changes Hsp90-Hop TPR2A binding signal, up or down; AlphaScreen TPR2A-His6 binding biotin-Hsp90 C-terminal peptide; 71,000 compounds, 0.44% hits; Potency, µM (highest dose often 57 µM), inactives show top-dose activity change, negative = inhibition; active = well fitted curve in either direction with a large enough effect; inconclusive = small, poorly fitted or top-dose-only effect, or another doubt; note: % is set by controls: 0 for no effect and ±100 for the full control effect
Tau filament bind – binds recombinant human tau filaments; P10636; recombinant tau filaments, thioflavin S fluorescence, 15 h; filaments grown with octadecylsulfate alongside compound; Potency, µM (series often up to 57.1 µM), for the others: at the top dose activity change, negative = inhibition; 71,000 compounds, 2% hits;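 note: % is set by controls: 0 for no effect and ±100 for the full control effect; actives lower thioflavin S fluorescence by blocking filaments or displacing dye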
Target sequence (P10636 whole entry, looked up): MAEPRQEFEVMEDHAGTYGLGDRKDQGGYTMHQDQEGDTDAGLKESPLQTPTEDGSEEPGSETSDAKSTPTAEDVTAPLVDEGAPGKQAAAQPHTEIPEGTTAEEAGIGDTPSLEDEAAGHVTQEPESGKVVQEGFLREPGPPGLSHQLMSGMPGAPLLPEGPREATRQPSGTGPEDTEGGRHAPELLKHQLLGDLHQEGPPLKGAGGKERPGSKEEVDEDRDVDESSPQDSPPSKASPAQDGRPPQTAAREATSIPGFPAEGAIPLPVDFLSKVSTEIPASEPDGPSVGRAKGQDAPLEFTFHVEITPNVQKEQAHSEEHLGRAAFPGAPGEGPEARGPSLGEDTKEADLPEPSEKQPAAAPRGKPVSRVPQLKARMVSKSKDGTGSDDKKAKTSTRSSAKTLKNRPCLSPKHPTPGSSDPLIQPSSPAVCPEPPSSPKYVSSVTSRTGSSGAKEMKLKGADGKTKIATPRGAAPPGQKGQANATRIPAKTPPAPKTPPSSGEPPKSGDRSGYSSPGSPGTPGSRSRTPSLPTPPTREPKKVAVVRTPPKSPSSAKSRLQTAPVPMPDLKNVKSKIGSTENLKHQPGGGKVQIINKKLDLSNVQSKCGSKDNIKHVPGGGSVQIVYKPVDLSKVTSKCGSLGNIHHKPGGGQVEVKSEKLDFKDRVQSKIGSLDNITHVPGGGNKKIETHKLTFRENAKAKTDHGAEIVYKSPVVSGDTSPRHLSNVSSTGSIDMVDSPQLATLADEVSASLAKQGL
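Quantitative HTS: thioflavine S signal from ODS-induced tau filaments, excited at 450 nm, emission 510 nm. Conditions: 1 uM tau, 30 uM ODS, 15 h at 37 C, pH 7.4.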
CRE Fsk mod – alters forskolin-stimulated CRE reporter signaling in CHO cells. Potency, µM (top dose mostly 38.2 µM), without a hit: at the highest dose activity change, negative = inhibition, actives largely listed as activators. AID 662. 71,000 compounds, 2.5% hits. CHO CRE-bla reporter (cAMP response element driving beta-lactamase), forskolin EC10, beta-lactamase ratio; active = well fitted activation curve with a large enough effect in the signal ratio, with a control signal flat, not every such curve was filed as active; inconclusive = small, poorly fitted or top-dose-only effect, or effect the other way, or a change in a side signal; the % refers to the signal ratio; note: % of control where 0% means no effect
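CRE-bla CHO reporter cells treated with compound titration plus EC10 NKH 477 (water-soluble forskolin), incubated 3 h at 37 °C; CCF4 loading 2 h at room temperature, 460/530 nm emission ratio read, AC50 values derived for positive or negative modulators.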
15-hLO inh – inhibitors of human 15-lipoxygenase (ALOX15); P16050; purified 15hLO-1, xylenol orange hydroperoxide absorbance; Potency, µM (series often up to 57.1 µM), for inactives: at the top dose activity change, negative = inhibition, most hits filed as inhibitors; 74,000 compounds, 1.4% hits; note: % is set by controls: 0 for no effect and ±100 for the full control effect; nearly all actives have a fitted effect of over 55% in size
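Compounds were preincubated 15 min at room temperature with 40 nM purified human enzyme (25 mM Hepes pH 7.5, 0.01% Triton X-100); 50 uM arachidonic acid reacted 6 min. Fe-xylenol orange detection, 30 min, absorbance ratio 573/405 nm.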
* hit, by the source's call; i = inactive; ? = inconclusive; · = no result shown; ! = not active in a repeat; [ ] = remark or other dose. Unless noted, calls come from the whole dose curve; as a rule, active = well fitted curve in the direction sought with a large enough effect; inconclusive = small, poorly fitted or top-dose-only effect, or another doubt; inactive = no such curve, though single readings can be large; an effect the other way counts as inactive or inconclusive. Potency is the fitted concentration of half-maximal effect.

SMILES	IkB sig inh	Hsp90 Hop PPI	Tau filament bind	CRE Fsk mod	15-hLO inh
COCCNC(=O)c1[nH]c2cc(C)ccc2c1Sc1ccc(Cl)cc1	-1%	·	·	·	·
O=C(Nc1cccc(Oc2ccc3c(c2)C(=O)NC3=O)c1)c1ccco1	?	-8%	25µM*	?	16µM*
Cc1nc(SCC(=O)Nc2cc(C)on2)c2c(=O)n(C)c(=O)n(C)c2n1	0%	-4%	8%	2µM*	-9%
COc1ccc(-c2noc(-c3ccc(N4CCC(C)CC4)c([N+](=O)[O-])c3)n2)cc1OC	-1%	·	·	·	·
Cc1nnc2c(N3CCN(c4ccc(F)cc4)CC3)nc3ccc(C(=O)c4ccccc4)cc3n12	-3%	·	·	·	·
Cc1nc2ccc(Cl)cc2nc(C)/c1=N\O	2%	-19%	13µM*	2%	-17%
COc1ccc(NC(=O)Nc2ccc3nccnc3c2)cc1	-3%	-9%[11 µM]	3.2µM*	?	2%[11.4 µM]
Cc1ccc2cc(C#N)c(N3CCCC3)nc2c1C	2%	1%	-29%	?	?
CCCCC#CC1C=CC(OC(C)=O)C(COC(C)=O)O1 (stereo unspecified)	·	·	·	·	3%[11.4 µM]
O=C(c1ccc(-c2cccc(C(F)(F)F)c2)o1)N1CCOCC1	-6%	-4%	8%	?	3%
COc1ccc(-c2noc(CCN3C(=O)c4ccccc4C3=O)n2)cc1OC	0%	-2%	-14%	3.2µM*	1%
O=C(COC(=O)c1ccccn1)Nc1ccccc1Cl	0%	-29%	-9%	-4%	1%
CC(=O)OCC1OC(c2ccccc2)C(OC(C)=O)C(OC(C)=O)C1OC(C)=O (stereo unspecified)	-6%	-4%	13%	23%	7%
CNc1cc(-c2ccccc2CN(C)C)ncn1	-1%[11.4 µM]	2%	0%	2%	15%
CCCNc1nc2c(c(=O)[nH]c(=O)n2C)n1CCC(C)C	-1%	-2%	-7%	10µM*	2%
COc1cccc(-c2nc(C(N)=O)c3[nH]c(=O)n(-c4cccc(Cl)c4)c3n2)c1OC	4%	1%	83%	10µM*	-1%
COc1ccc2nc(C)cc(Nc3ccc(N4CCOCC4)cc3)c2c1	5%	-12%	5µM*	?	-7%
CCNc1ncc2nc(-c3ccccc3)c(=O)n(-c3ccc(OC)cc3)c2n1	-7%[11.4 µM]	4µM*	229%	?	8%
CCn1c(Cc2ccccc2)nnc1SCC(=O)Nc1ccc(N2CCOCC2)c(Cl)c1	0%	-4%	5%	-3%	-3%
Cc1ccc(C)c(N2CCN(C(=O)CCS(=O)(=O)c3cc4c(cc3Cl)NC(=O)CO4)CC2)c1	1%	·	·	·	·
COc1ccc(-c2noc(-c3ccc(NCc4ccc(C)cc4)c([N+](=O)[O-])c3)n2)cc1OC	2%	·	·	·	·
COc1ccc(-c2nc3c(c(SCC(=O)N4CCCCC4)n2)Cc2cc(Cl)ccc2O3)cc1	2%	·	·	·	·
Cc1occc1C(=O)Nc1sc2c(c1C(N)=O)CCCCC2	3%	-7%	-7%	?	?
CCN1c2ccccc2-c2nc3ccccc3n2C1c1ccccn1 (stereo unspecified)	1%	29%	25%	13µM*	-9%
Cn1c(=O)[nH]c(=O)c2c1nc(N1CCCCC1)n2CCOc1ccccc1	-3%	-2%	3%	?	-9%
SMILES	IkB sig inh	Hsp90 Hop PPI	Tau filament bind	CRE Fsk mod	15-hLO inh
O=C(O)[C@H]1CCCC[C@@H]1c1c2ccc(=O)c(O)c-2oc2c(O)c(O)ccc12	0%[11.4 µM]	?	4µM*	-11%[7.6 µM]	?
Cc1onc(-c2c(Cl)cccc2Cl)c1C(=O)Nc1ccc2c(c1)OCO2	-2%	-4%	3.2µM*	-20%	0%
O=C(CSc1nnc(CNC(=O)c2ccccc2F)o1)c1ccc(Cl)cc1	?	-2%	32µM*	-8%	-7%
Nc1nc(CSc2nc3ccccc3s2)nc(N2CCCCC2)n1	4%	-4%	60%	5µM*	-6%
CCC/C=C(\CCC)C(NC(=O)c1ccccc1)c1ccccc1 (stereo unspecified)	·	?	2%	9%	·
O=C(CCn1c(=O)c2cccn2c2cccnc21)NCc1ccc(F)cc1	-1%	·	·	·	·
COc1cccc(Cn2c(=O)c(CCc3ccccc3)nc3cnc(N4CCOCC4)nc32)c1	3%[11.4 µM]	-18%	16%	2µM*	-25%
O=C(CC1Nc2ccccc2NC1=O)NC1CCCCC1 (stereo unspecified)	1%	-6%	-5%	-17%	-1%
CCn1cc(C(=O)NCCCOC(C)C)c(=O)c2cc(S(=O)(=O)N3CCc4ccccc4C3)ccc21	-2%	·	·	·	·
CCOC(=O)c1ccc(-n2[nH]c(-c3ccccc3)cc2=O)cc1	?	-11%	16µM*	?	-20%
CNc1nc(-c2ccc3c(c2)OCO3)nc2ccccc12	-2%[11.4 µM]	5%	59%	?	3%
Cc1ccccc1CN1CCC(CNc2ncnc3onc(-c4ccc(F)cc4)c23)CC1	-1%	·	·	·	·
CCN1C(=O)c2cccc3c(S(=O)(=O)Nc4nc(C)cs4)ccc1c23	?	-3%	-18%	16µM*	-15%
O=C1c2ccccc2-c2n[nH]c3cccc1c23	0%	-10%	222%	16µM*!	-19%[25.6 µM]
Cc1c2oc3c(C)ccc(C(=O)N[C@@H]4C(=O)N[C@H](C(C)C)C(=O)N5CCC[C@H]5C(=O)N(C)CC(=O)N(C)[C@@H](C(C)C)C(=O)O[C@@H]4C)c3nc-2c(C(=O)N[C@@H]2C(=O)N[C@H](C(C)C)C(=O)N3CCC[C@H]3C(=O)N(C)CC(=O)N(C)[C@@H](C(C)C)C(=O)O[C@@H]2C)c(N)c1=O	?	-3%	43%	?	13µM*
O=C(CS(=O)(=O)c1cccc2nsnc12)NCc1ccccc1	-2%	·	·	·	·
Cn1cnc(S(=O)(=O)N2CCC(C(=O)NCc3ccc(Cl)cc3)CC2)c1	-1%	·	·	·	·
CN(C)c1ncc2nc(CCc3ccccc3)c(=O)n(C3CC3)c2n1	-4%[11.4 µM]	3%	17%	3.2µM*	-27%
COc1ccc(Cl)cc1NC(=O)c1nc(S(C)(=O)=O)ncc1N(Cc1ccc(C)cc1)Cc1ccco1	2%	·	·	·	·
C=C(C)CSc1nc2sc3c(c2c(=O)n1-c1ccccc1)CCC(C)C3 (stereo unspecified)	4%	·	·	·	·
COC(=O)c1c(-c2cccs2)csc1NC(=O)CN1CCOCC1	4%	2%	25%	3.2µM*	-6%
CCc1cccc(NC(=O)c2ccc3c(c2)c(C)c(C)n3Cc2ccc(F)cc2)c1	0%	·	·	·	·
Cc1ccc(-c2nn(C)c(=O)c3ccccc23)cc1CO	2%	-2%	0%	?	7%
CCN(CC)c1nc(N)c2c(N)nc3c(c2c1C#N)CC(c1ccccc1)O3 (stereo unspecified)	?	25%	7%	10µM*	-18%
CCN(C(=O)C1CCN(S(=O)(=O)c2ccc3c(c2)CCCN3C(C)=O)CC1)c1cccc(C)c1	2%	·	·	·	·
COc1ccc(-n2nc(C(=O)N(C)c3cccc(C(F)(F)F)c3)c3c4ccccc4n(C)c3c2=O)cc1	-3%	·	·	·	·
Cn1nc(-c2ccc(Cl)cc2)c2cc(C(=O)NCCCN3CCOCC3)sc21	7%	-3%[2.3 µM]	25%	7.9µM*	-6%
Cc1cc(NCCCN2CCOCC2)n2ncc(-c3ccccc3)c2n1	5%	1%	-15%	?	1%
